NALP3 yeast inh = blocks the NALP3 inflammasome reconstituted in yeast. Yeast reconstituted NLRP3/ASC/caspase-1, beta-gal luminescence, 24 h. inhibition, % at 10 µM. 0.39% of 330,000 active;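 active = inhibition of 50% or more; inactive = inhibition below 50%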;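 note: plate controls were induced DMSO wells for no effect and uninduced yeast grown without galactose for full effect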
TIM10 inh = growth inhibitors of TIM10 yeast strain. S. cerevisiae TIM10 strain growth, BacTiter-Glo luminescence, 24 h. inhibition, % at 10 µM. 1.4% of 330,000 active;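 active = inhibition of 40% or more at the single tested concentration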;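 note: wild-type TIM10 isogenic control strain grown at permissive 25 °C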
tim23-1 inh = tim23-1 yeast growth inhibition; S. cerevisiae tim23-1 growth, BacTiter-Glo luminescence, 24 h; inhibition, % at 20 µM; 1.3% of 330,000 active; AID 463212;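 active = growth inhibition of the mutant yeast at or above 50%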;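 note: temperature-sensitive mutant grown at 25 °C; plate controls were DMSO-treated mutant yeast for no effect and medium wells lacking yeast for full effect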
tim10-1 inh = growth inhibitors of tim10-1 mutant yeast. S. cerevisiae tim10-1 ts strain growth, BacTiter-Glo, 24 h. 2.2% of 330,000 active. AID 463190. inhibition, % at 20 µM;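 active = inhibition of at least 40%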;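 note: mutant grown at 25 °C; 0% = DMSO wells with yeast and 100% = wells holding no yeast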
PfHsp90 yeast 2 = reduces growth (ATP signal) of yeast expressing P. falciparum Hsp90. 0.32% of 310,000 active. inhibition, % at 9.4 µM. S. cerevisiae expressing PfHsp90, BacTiter-Glo ATP, 48 h; yeast lacking PDR1 and PDR3 efflux regulators;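 active = every replicate shows inhibition above about 80%, whatever the replicate mean, limit read from the data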;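 note: 0% = DMSO neutral controls and 100% = 20 µM radicicol positive controls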
SKKanGAS inh = blocks kanamycin growth of S. pyogenes SKKanGAS strain | BacTiter-Glo, 6 h | inhibition, % at 7.5 µM | 1.3% of 300,000 active;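 active = mean replicate score, as percent of positive control median, at least 50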;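 note: strain carries kanamycin resistance gene driven by streptokinase promoter and grows in 40 µg/ml kanamycin; loss of luminescence reflects streptokinase promoter inhibition or plain growth inhibition; 0% = median of DMSO wells and 100% = positive control at its reference dose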
tim10-1 confirm = confirmation of tim10-1 mutant yeast growth inhibitors; shares compounds with tim10-1 inh; S. cerevisiae tim10-1 ts strain growth, BacTiter-Glo, 24 h; inhibition, % at 20 µM; 56% of 7,400 active;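 active = inhibition of yeast growth at or above a set limit in either of two repeat tests at 20 µM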;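 note: tim10-1 mutant grown at permissive 25 °C to find synthetic lethal compounds; 0% = DMSO yeast wells and 100% = medium wells without yeast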
TIM10 conf = confirmation of TIM10 yeast growth inhibitors; shares compounds with TIM10 inh; S. cerevisiae tim10 strain growth, BacTiter-Glo luminescence, 24 h; inhibition, % at 10 µM; 63% of 4,600 active;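 active = inhibition of yeast growth at or above a set limit in either of two replicates at 10 µM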;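 note: this counterscreen used the strain with wild-type TIM10; 0% = yeast with DMSO and 100% = medium wells lacking yeast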
* hit, by the source's call; . = not tested or not shown. Rows were chosen to be rich in hits. Some 4.6% of all compounds tested hit in one or more screens of this group.

SMILES	NALP3 yeast inh	TIM10 inh	tim23-1 inh	tim10-1 inh	PfHsp90 yeast 2	SKKanGAS inh	tim10-1 confirm	others
COc1cc2c(cc1NC(=O)COc1ccccc1OC)oc1ccccc12	2	-10	-8	19	2	1	.
C=CCSc1nc2ccccc2n1C(=O)/C=C/c1cc(OC)c(OC)c(OC)c1	42	43*	44	45*	15	-1	49*	TIM10 conf=41*
CN(C)C(CNC1CC(C)(C)NC(C)(C)C1)c1cccc(F)c1 (configuration not stated)	6	14	0	6	10	3	.
Cc1ccc(-n2nnnc2C(Cl)(Cl)c2nnnn2-c2ccc(C)cc2)cc1	50	62*	48	45*	128*	-19	15	TIM10 conf=75*
O=S(=O)(c1ccc(Cl)cc1)N1CCN(c2ncccn2)CC1	39	9	-6	6	6	1	.
Cc1cccc(N2CCN(C(c3cccs3)c3nnnn3C(C)(C)C)CC2)c1C (configuration not stated)	1	28	14	14	-6	16	.
COc1cc(Br)cc(C=Nc2cccc(C(F)(F)F)c2)c1O	.	.	.	.	-5	-7	.
C/C(=N\NC(=S)NCc1ccccc1)c1ccccc1F	-6	31	40	46*	-16	16	34*
Cc1ccc(-n2nc(C)c(Sc3ccccc3[N+](=O)[O-])c2N)cc1	19	44*	48	44*	-24	-1	34*	TIM10 conf=33*
CCOc1ccc2cc(/C=C/C(=O)c3ccco3)c(Cl)nc2c1	33	42*	49	49*	.	-2	36*	TIM10 conf=14
CN(C)c1ccc(C(C(=O)NCc2ccccc2)N(Cc2cccnc2)C(=O)c2snc(C(N)=O)c2N)cc1 (configuration not stated)	-3	-9	14	17	36	1	.
S=C(NCCSCc1ccc(Cl)cc1)Nc1ccccc1	41	52*	45	42*	-11	-13	34*	TIM10 conf=-19
COC(=O)/C=C1\NC(=O)C(C)S1 (configuration not stated)	6	-1	11	-4	-5	2	.
N#C/C(=C/c1ccc(N2CCCCC2)o1)c1cccc(F)c1	5	46*	38	55*	-33	-29	51*	TIM10 conf=28
CC1C(=O)C(C)(C)C(=O)OC1c1ccccc1 (configuration not stated)	4	13	11	1	2	-1	.
O=C1Nc2ccccc2C1(O)C/C(=N/O)c1ccccc1 (configuration not stated)	3	-1	12	9	7	4	.
O=C(CCNC(=O)c1ccc(Br)cc1)NNC(=O)C1COc2ccccc2O1 (configuration not stated)	-1	-6	-7	-24	.	7	.
O=C(Cc1ccc(F)cc1)N/N=C/c1ccccn1	21	0	5	8	26	-8	.
O=C1c2cccc3c([N+](=O)[O-])ccc(c23)C(=O)N1c1nccs1	-1	69*	38	84*	.	4	73*	TIM10 conf=96*
COc1ccc(/C(N)=N/OC(=O)c2ccc([N+](=O)[O-])c(C)c2)cc1OC	13	49*	46	65*	-86	17	71*	TIM10 conf=36*
CCC1=NN(C(=O)c2ccccc2Br)C(O)(c2ccc(Br)cc2)C1 (configuration not stated)	24	22	43	5	-1	5	.
C/C=N\NC(=O)CNC(=O)CNC(=O)c1ccccc1	5	1	-11	-4	-19	-3	.
CC(NC(=O)c1ccc(Cl)cc1)C1CC2CCC1C2 (configuration not stated)	32	-24	12	-4	13	5	.
Cc1cc(C)c(C(=O)/C=C/c2ccc(C(C)C)cc2)c(=O)[nH]1	24	43*	26	49*	15	3	53*	TIM10 conf=37*
COC(=O)CNC(c1ccccc1)c1cc(Br)ccc1NC(=O)CCN1CCOCC1 (configuration not stated)	26	51*	34	51*	-53	-8	42*	TIM10 conf=57*
SMILES	NALP3 yeast inh	TIM10 inh	tim23-1 inh	tim10-1 inh	PfHsp90 yeast 2	SKKanGAS inh	tim10-1 confirm	others
C[C@]12c3[nH]c4cc(-c5ccco5)ccc4c3CCN1C(=O)[C@@H](CC(=O)NCCCn1ccnc1)C[C@@H]2C(=O)N1CCOCC1	.	1	24	2	-7	.	.
CC(C)(CO)CN1CCC(n2nccc2NC(=O)C2CCCC2)CC1	12	11	-10	-11	-1	2	.
O=c1c(Cl)c(NCc2ccc(F)cc2)cnn1C12CC3CC(CC(C3)C1)C2	31	52*	44	47*	5	-7	38*	TIM10 conf=-2
Cc1cccc(C)c1NC(=O)c1ccc([N+](=O)[O-])s1	-11	59*	-83	66*	-33	2	54*	TIM10 conf=53*
CCCCCC1CC(CC(=O)Nc2nncs2)C(=O)O1 (configuration not stated)	10	45*	44	40	8	-4	37*	TIM10 conf=31*
Cc1c(Cc2ccccc2)sc(/N=C/c2ccc3ccccc3c2)c1C(N)=O	.	.	.	.	-26	.	.
CC(C)c1ccc(S(=O)(=O)c2ccc(NN)cc2)cc1	12	42*	46	44*	-8	.	34*	TIM10 conf=31*
CC(C)(C)c1cnnn1-c1ccc(NC(=O)c2ccc(Br)o2)cc1	8	47*	37	47*	-8	-6	42*	TIM10 conf=39*
C(=N\Nc1nc2ccccc2[nH]1)/c1ccccc1	7	28	-1	15	13	15	.
COc1ccc(-c2ccc3oc(-c4ccsc4)cc(=O)c3c2)cn1	22	-6	18	8	-4	.	.
COc1ccc(NC(=O)Cc2c(F)cccc2Cl)cc1	27	-1	11	-21	16	-5	.
CCCn1c(/C=C/c2ccccc2)nc2ccccc21	44	42*	45	42*	13	2	23	TIM10 conf=28
COc1ccc(OC[C@@H](O)CNC(=O)c2cccc3c2C(=O)c2ccc(Cl)cc2S3(=O)=O)cc1	9	4	2	2	6	.	.
COc1ccccc1N1CCN(C(=O)c2ccc3[nH]c4c(c3c2)CC(C)CC4)CC1 (configuration not stated)	16	49*	24	53*	-31	37	38*	TIM10 conf=36*
COc1ccc(N2CCN(C(=O)COC(=O)CCOc3ccccc3C)CC2)cc1	17	27	18	43*	2	-10	19
CCN(CC)/C(Sc1ccccc1)=C(/C(Cl)=C(Cl)Cl)[N+](=O)[O-]	-11	42*	39	46*	-8	1	33*	TIM10 conf=35*
CCOc1nc(Nc2ccc(OC)cc2)nc(N2CCOCC2)n1	21	-5	7	-3	-18	3	.

Screening results from PubChem BioAssay.
